Several values for one entry are separate records, joined by “and”; a condition that tells them apart may be missing. Identical values can stand only once. Out of some 2,100 compounds screened, about 650 (31%) were called active. Roughly 16% stayed inconclusive and do not appear here. The list shows a part of the results. Values without a mark were called inactive. Calls follow the shape of the dose curve; as a rule, active = well fitted inhibition curve with a large enough effect; inconclusive = small, poorly fitted or top-dose-only effect; inactive = flat fitted curve, though single readings scatter.
assay: qHTS for inhibitors of Vif-A3G interactions: Cherry picks; settings: HeLa A3G-eYFP + Vif (tagged APOBEC3G with the HIV-1 protein that degrades it), 24 h; Potency: eYFP fluorescence increase; series mostly up to 36.9 µM; activity, negative = fluorescence increase: at the top concentration; also: nearly all actives have a fitted effect of over 80% in size; as to activity, negative = fluorescence increase: % of control where 0% means no effect
How it was run: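 HeLa cells stably expressing A3G-eYFP and Vif, cultured overnight then exposed to compounds at several concentrations for 24 hours at 37 C, 5% CO2; cellular yellow fluorescence (488 nm ex, 500-530 nm em) imaged on Acumen, MG132 positive control.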
Potency is read from the fitted curve at half-maximal effect.

Row | SMILES | activity, negative = fluorescence increase | Potency
1 | NC(=S)N/N=C\c1ccc(-c2cccc(Cl)c2Cl)o1 | -27.6% | 
2 | COc1ccc(C)cc1Nc1c2c(nc3ccccc13)CCC2 | -6.22% | 
3 | Cc1ccc(S(=O)(=O)N2CCCCC2)cc1NC(=O)Cn1ncc(Cl)c(Cl)c1=O | 1.51% | 
4 | COc1ccc(NC(=O)/C(C#N)=C\C=C\c2ccco2)cc1 | -0.406% | 
5 | Cc1ccc2nc(/C(C#N)=C/c3ccc(-c4ccccc4C(=O)O)o3)[nH]c2c1 |  | 3.26 µM (active)
6 | O=[N+]([O-])c1ccc(N2CCN(Cc3ccccc3)CC2)c2c1no[n+]2[O-] |  | 15.8 µM (active)
7 | COc1ccccc1NC(=O)C1=C(C)Nc2nc3ccccc3n2C1c1cccs1 (stereo unspecified) | -2.86% | 
8 | COc1ccccc1-c1cc(C(=O)NN)[nH]n1 | 2.82% | 
9 | CN1CCN(c2ccc([N+](=O)[O-])cc2C(=O)c2ccc(Br)cc2)CC1 | -8.13% | 
10 | CC(=O)Nc1cccc(-c2ccnc3c2CC(C)(C(=O)Nc2cccc(C(C)=O)c2)O3)c1 (stereo unspecified) | -3.63% | 
11 | CC[n+]1c(/C=C/N(C)c2ccccc2)oc2ccc(F)cc21 |  | 17.7 µM (active)
12 | Cc1cc2ccccn2c1C(=O)c1ccc([N+](=O)[O-])o1 |  | 18.4 µM (active)
13 | Cc1ccc2nc(/C(C#N)=C/c3ccc(-c4cccc(Cl)c4)o3)[nH]c2c1 |  | 6.51 µM (active)
14 | O=S(=O)(Nc1cccc2ncccc12)c1cccs1 | -9.28% | 
15 | CC(C)OC(=O)c1cc(C(=O)c2cc(F)ccc2O)coc1=N |  | 20.6 µM (active)
16 | Cc1ccc(CN(C(=O)c2ccccc2F)c2ccccn2)o1 | 0.719% [at 46.1 µM] | 
17 | Cc1ccc(C(=O)NN(C)c2nc3ccccc3nc2C(F)(F)F)cc1 | 0.321% | 
18 | CCN(CC)C(=O)c1sc2nc(-c3cccs3)cc(-c3ccc(Cl)cc3)c2c1N |  | 14 µM (active)
19 | N#Cc1c(C(F)(F)F)cc(-c2cccs2)nc1SCC(=O)Nc1cccc(C(F)(F)F)c1 |  | 18.4 µM (active)
20 | CCC(C)n1c(NC(=O)c2ccccc2)c(C#N)c2nc3ccccc3nc21 (stereo unspecified) |  | 18.4 µM (active)
21 | O=C(NCc1ccco1)C1Cc2c(-c3cccc(F)c3)ccnc2O1 (stereo unspecified) | -4.44% | 
22 | COc1ccc(/C=C2/CSC/C(=C/c3ccc(OC)c(OC)c3)C2=O)cc1OC | -0.25% | 
23 | Cn1cc(C2=C(c3ccc(Cl)cc3Cl)C(=O)NC2=O)c2ccccc21 |  | 13 µM (active) and 18.4 µM (active)
24 | CCOc1ccc(S(=O)(=O)NCc2ccccn2)cc1NC(=O)c1ccccc1 | 0.368% | 

Row | SMILES | activity, negative = fluorescence increase | Potency
25 | O=C1CC(c2cc(Br)ccc2F)c2cc3c(cc2N1)CCC3 (stereo unspecified) | -3.71% | 
26 | CC(C)n1c(O)c(N=Nc2ccc(Cl)nn2)c2ccccc21 |  | 16.4 µM (active)
27 | COc1ccc(-n2nnnc2-c2ccccc2)cc1 | -2.72% | 
28 | Cc1ccc(N=C2NC(=O)/C(=C/c3cn(C)c4ccccc34)S2)cc1C |  | 17.7 µM (active)
29 | Cc1cccc(N2CCN(C(=O)c3ccncc3)CC2)c1C | -12% | 
30 | CCOC(=O)c1[nH]c(C)c(C(=O)Nc2ccc(C)cc2C)c1C | -4.32% | 
31 | O=S(=O)(Nc1nc2ccccc2nc1N1CCc2ccccc2C1)c1ccc(Br)cc1 | -16.9% [at 46.1 µM] | 
32 | O=C(N/N=C\C=C\c1ccc([N+](=O)[O-])o1)c1cccs1 |  | 15.8 µM (active)
33 | c1ccc2c(-c3nc4ccccc4[nH]3)cccc2c1 | 2.87% | 
34 | CCN1C/C(=C/c2cccc([N+](=O)[O-])c2)C(=O)/C(=C/c2cccc([N+](=O)[O-])c2)C1 | -1.75% | 
35 | COc1ccc2nc3ccccc3nc2c1NC(=O)c1ccc(Cl)cc1Cl |  | 2.8 µM (active)
36 | CCC(=O)Nc1nonc1-c1nc2ccccc2n1Cc1ccccc1 | -3.53% | 
37 | CCCCN(C(=O)c1ccc([N+](=O)[O-])s1)c1c(N)n(CCCC)c(=O)[nH]c1=O | 3.16% [at 46.1 µM] | 
38 | COc1cccc(C2=CC(c3cccs3)n3nnnc3N2)c1 (stereo unspecified) | -4.47% | 
39 | O=C1N/C(=N\N=C\c2ccco2)SC1Cc1ccccc1[N+](=O)[O-] (stereo unspecified) | 2.93% [at 46.1 µM] | 
40 | Cc1c(-c2nnc(SCC(=O)Nc3ccccc3F)o2)nnn1-c1ccc(F)cc1 |  | 23.1 µM (active)
41 | COc1cc2c(cc1OC)C(C)N(C(=O)c1cc(Cl)nc(Cl)c1)CC2 (stereo unspecified) | -1.61% | 
42 | COc1ccc(-n2c(O)c(/C=N/NS(=O)(=O)c3ccc(C)cc3)c3ccccc3c2=O)cc1OC |  | 18.4 µM (active)
43 | O=C1C(=Cc2ccccc2[N+](=O)[O-])Cc2ccccc21 | -41.4% [at 46.1 µM] | 
44 | Nc1c(C(=O)c2ccc(Cl)cc2)sc2nc3c(cc12)CCC3 |  | 18.4 µM (active)
45 | O=C(NCc1ccco1)c1cccc2c1C(=O)c1ccc(N3CCC(Cc4ccccc4)CC3)cc1S2(=O)=O |  | 18.4 µM (active)
46 | C=CCn1cc(/C=C/c2cc[n+](C)cc2)c2ccccc21 |  | 7.04 µM (active)
47 | CCc1ccc(/C=N/NC(=O)c2cc(-c3ccncc3)nc3ccccc23)s1 | -2.61% | 
48 | COc1cc2c3nnc(-c4ccc(F)cc4)c-3cn(Cc3ccc(C)cc3)c2cc1OC |  | 5.59 µM (active)

Row | SMILES | activity, negative = fluorescence increase | Potency
49 | OCC[n+]1ccc(/C=C/c2c[nH]c3ccccc23)cc1 |  | 10.3 µM (active)
50 | COc1ccc(N/C=C/C(=O)c2cc(OC)c(OC)c(OC)c2)cc1 | -17% | 
51 | COc1cnc(-c2ccccn2)nc1Oc1ccc(F)cc1F | 3.98% [at 46.1 µM] | 
52 | CCOC(=O)c1c(CN(CC)CC)n(-c2ccccc2)c2ccc(O)cc12 | -3% | 
53 | Cc1ccc(/C=N/NC(=O)c2cc(C)oc2C)cc1 | -5.86% | 
54 | CCc1cccc2cc3c(N)c(C(=O)Nc4ccc(S(=O)(=O)N5CCCC5)cc4)sc3nc12 |  | 4.98 µM (active)
55 | O=C(Cn1ncc(Cl)c(Cl)c1=O)N1CCN(S(=O)(=O)c2ccc3ccccc3c2)CC1 | -4.68% | 
56 | O=C(CN1C(=O)S/C(=C\c2cc(Cl)c(O)c(Cl)c2)C1=O)Nc1ccccc1 |  | 20.6 µM (active)
57 | O=C(Nc1ccc2c(c1)OCCO2)C(=O)c1c[nH]c2ccccc12 | -5.27% | 
58 | COc1ccc(N/C=C/C(=O)c2sc(-c3ccccc3)nc2C)cc1 | -3.35% | 
59 | CCn1c(SCC(=O)N/N=C/c2ccc(C)s2)nc2ccccc21 | -3.11% | 
60 | N=C1S/C(=C\c2ccc(-c3cccc(Cl)c3)o2)C(=O)N1c1nccs1 |  | 20.6 µM (active)
61 | CCOC(=O)c1ccc(NC(=O)Cn2ncc(Cl)c(Cl)c2=O)cc1 | 0.447% | 
62 | Cc1cc(C)nc(-n2nc(C)cc2NC(=O)c2ccc(F)cc2F)n1 | 4.33% [at 46.1 µM] | 
63 | COc1ccc(-c2cc(NC=O)c3ncc(-c4ccc(OC)c(OC)c4)n3c2)cc1OC | -17.9% | 
64 | Cc1ccc(N=C2NC(=O)CC(C(=O)Nc3ccc4c(c3)OCO4)S2)cc1 (stereo unspecified) | -1.13% | 
65 | CCN1C(=O)/C(=C/C=C2\N(CC)c3cc(S(=O)(=O)N(C)C)ccc3N2c2ccccc2)SC1=S |  | 4.44 µM (active)
66 | O=C(NNc1ncc(C(F)(F)F)cc1Cl)c1c(Cl)cccc1Cl | -5.87% | 
67 | CCN1/C(=C/c2cc[n+](C)cc2)C=Cc2cc(C)ccc21 |  | 23.1 µM (active)
68 | CC1CCN(c2ccc3c(c2)S(=O)(=O)c2cccc(C(=O)NCc4cccc(F)c4)c2C3=O)CC1 |  | 14 µM (active)
69 | N#C/C(=C\c1ccc(-c2ccc(C(=O)O)cc2)o1)c1nc2ccccc2[nH]1 |  | 4.61 µM (active)
70 | CCn1c(/C=C/c2ccc([N+](=O)[O-])o2)nc2ccccc2c1=O |  | 11.6 µM (active)
71 | Fc1cccc(F)c1/C=N/NC(=S)Nc1cccnc1 | 9.86% [at 46.1 µM] | 
72 | COc1cc2ccccc2cc1C(=O)N/N=C/c1cccnc1 | -15.3% | 

Row | SMILES | activity, negative = fluorescence increase | Potency
73 | COc1ccc2c(c1)/C(=C/c1cc(OC)c(OC)c(OC)c1)C(=O)N2 | -0.665% | 
74 | Cc1noc(C)c1COc1ccc(C(=O)NNC(=O)c2ccccc2)cc1 | -5.2% | 
75 | CC(/C=N/NC(=O)c1cc(-c2ccc(C)s2)[nH]n1)=C\c1ccccc1 | -1.03% | 
76 | Cc1ccc(Nc2nc(Cl)c(C=O)s2)cc1Cl |  | 16.4 µM (active)
77 | COc1ccc(C(=O)N2CCN(c3cccc(Cl)c3)CC2)cc1S(=O)(=O)NC1CC1 | -4.75% | 
78 | CN(C)c1ccc(/C=C/c2cc[n+](C)cc2)cc1 |  | 15.8 µM (active)
79 | CCN1/C(=C\C=C(C(C)=O)C(C)=O)Sc2ccccc21 |  | 20.6 µM (active)
80 | CC[n+]1ccc(/C=C2\Sc3ccccc3N2CCCS(=O)(=O)[O-])c2ccccc21 |  | 20.6 µM (active)
81 | Cc1oc(C)c2c(=O)ccc3c(c12)OC(N)=C(C#N)C3c1ccc(F)cc1 (stereo unspecified) | -17.8% [at 46.1 µM] | 
82 | O=C(N/N=C/c1cccc(F)c1)c1cc(-c2ccco2)nc2ccccc12 | -0.017% | 
83 | CCCCCCN1C[C@H](O)[C@@H](n2cc(COC(=O)c3ccccc3)nn2)C[C@@H]1c1ccc(C)cc1 | -7.29% [at 46.1 µM] | 
84 | O=c1c2cc3ccccc3n2cnn1Cc1ccccc1F | -10.9% | 
85 | CC(C)(C)NCC(=Cc1ccccc1)C(=O)c1ccccc1 | 3.08% | 
86 | Cc1cc(C)n(-c2nnc3n2N=C(c2c[nH]c4ccccc24)CS3)n1 | -5.16% | 
87 | CCCCOc1ccc(/C=C/C2=CC(C)(C)NC(=S)N2)cc1OCC | 1.65% [at 46.1 µM] | 
88 | COc1ccc(OC)c(NC(=O)c2sc3nc(Cc4ccccc4)cc(C(F)(F)F)c3c2N)c1 |  | 4.61 µM (active)
89 | Cc1cc(C(F)(F)F)c(C#N)c(SCC(=O)Nc2nc3ccccc3s2)n1 |  | 18.4 µM (active)
90 | Cc1cc(C)n(S(=O)(=O)/C=C/c2ccccc2)n1 | -1.06% | 
91 | Cc1nn(-c2ccc(F)cc2)c(Cl)c1/C=C1\C(=O)Nc2ccccc21 | -7.22% | 
92 | COc1cccc(Nc2nc(Nc3ccc(Cl)c(C(=O)O)c3)nc(C)c2[N+](=O)[O-])c1 | 1.14% | 
93 | CCCOc1ccccc1C1CC(=O)Nc2cc3c(cc21)OCO3 (stereo unspecified) | 2.79% | 
94 | CCOc1ccc(/C=N/NC(=O)c2cc3c(OC)cc(OC)c(OC)c3[nH]2)cc1 | 1.38% | 
95 | CC1CCCCC1NC(=O)/C(C#N)=C/C=C/c1ccccc1[N+](=O)[O-] (stereo unspecified) | -0.675% | 
96 | CCN(CC)c1ccc(/C=N/N=C(N)N)c(O)c1 | -11.8% | 

Source: PubChem BioAssay AID651812 (National Center for Advancing Translational Sciences (NCATS), 2012)
